HCV inhibitor = qHTS Assay for Inhibitors of Hepatitis C Virus (HCV); Huh7.5.1 HCVcc-Cre infection, luciferase reporter, 44 h; Potency, µM (titrated, usually from 41.8 µM), without a hit: at the highest dose activity change, negative = inhibition, actives largely listed as inhibitors; actives 3.4% (n = 340,000); AID 651820, 2012; note: potency is the fitted concentration of half-maximal effect; % is set by controls: 0 for no effect and ±100 for the full control effect
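HCVcc-Cre virus at an moi near 0.5 was added right after compound to cells cultured 4 h from seeding (1,000 cells/well). Luciferase activity was determined 44 h later, 15 min after substrate addition at RT.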
HCMV antiviral = qHTS Assay for inhibitors of the human cytomegalovirus (HCMV) | HFF cells, HCMV-luciferase reporter, 72 h; hits give low values | activity change, negative = inhibition, % at 57.5 µM | actives 4.5% (n = 410,000) | AID 1259415, 2018; in the data active = activity change below about -60%; inconclusive = no clear call, values can overlap the other calls; inactive = above about -39%; note: % is set by controls: 0 for no effect and ±100 for the full control effect
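Cell-based, HFFs, 1000 cells/well, 16 h 37C; cpds in DMSO + HCMV-luc, MOI 1 PFU/cell; 72 h 37C; OneGlo luminescence after 5 min RT; norm. to buffer vs Salinomycin 10uM.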
Cycloheximide cs = Cycloheximide Counterscreen for Small Molecule Inhibitors of Shiga Toxin | cell reporter, cycloheximide protein synthesis inhibition counterscreen | max response, % | actives 12% (n = 300,000) | AID 2314, 2010; in the data active = max response mostly above about 13%, no sharp cut-off; inactive = mostly below about 14%; note: read at 38.3 µM for the half of the compounds with a filed dose; 0% is about no effect
Pf growth 48h = Primary qHTS for delayed death inhibitors of the malarial parasite plastid, 48 hour incubation. P. falciparum luciferase growth in erythrocytes, 48 h. Potency, µM (doses to about 28.7 µM), for the others: top-dose activity change, negative = inhibition, actives largely listed as inhibitors. actives 5.9% (n = 310,000). AID 504832, 2011; note: potency is the fitted concentration of half-maximal effect; % is set by controls: 0 for no effect and ±100 for the full control effect
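Read-out is firefly luciferase luminescence from an integrated reporter in P. falciparum, so falling signal marks reduced parasite growth. Infected erythrocytes were at 2% hematocrit and 0.1% parasitemia (final) in Albumax-supplemented RPMI 1640.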
Shiga toxin inh = A qHTS for Small Molecule Inhibitors of Shiga Toxin. Vero cells, Shiga toxin protein synthesis inhibition reporter. inhibition, % at 38.7 µM. actives 9.2% (n = 290,000). AID 2315, 2010; in the data active = inhibition mostly above about 28%, no sharp cut-off; inactive = mostly below about 43%; note: 0% is about no effect
Pf growth 96h = Primary qHTS for delayed death inhibitors of the malarial parasite plastid, 96 hour incubation. P. falciparum luciferase reporter growth, 96 h. Potency, µM (highest dose often 28.7 µM), inactives show at the highest dose activity change, negative = inhibition, actives largely listed as inhibitors. actives 6.9% (n = 320,000); note: potency is the fitted concentration of half-maximal effect; % is set by controls: 0 for no effect and ±100 for the full control effect
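Infected RBCs, 2% Hct / 0.05% parasitemia final; luciferase-reporter P. falciparum; cpd 96 h, 37 C, 5% CO2; luciferase detection reagent; luminescence.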
Active calls of the source: *; ! = not confirmed by another sample. Most compounds without a hit are left out; they make up all but 21% or so of the library. Unless noted, calls come from the whole dose curve; as a rule, active = well fitted inhibition curve with a large enough effect; inconclusive = small, poorly fitted or top-dose-only effect, or another doubt; inactive = no such curve, though single readings can be large or run the other way.

Screening COc1ccc(C(=O)Nc2ccc(NC(C)=O)cc2)cc1S(=O)(=O)N(C)Cc1ccccc1 returned HCV inhibitor inconclusive, HCMV antiviral 0, Pf growth 48h inconclusive and Pf growth 96h 4.7µM*.
COc1ccc(Nc2nn3c(=O)c4cc5c(cc4nc3s2)OCO5)c(OC)c1 was read as HCMV antiviral 22.
Screening COc1cccc(CNC(=O)C2CCCN(S(=O)(=O)c3ccc4c(ccn4C)c3)C2)c1OC (configuration not stated) returned HCMV antiviral -30.
For CCCc1ccc2oc(C(=O)NCCN3CCCC(C(N)=O)C3)c(C)c2c1 (configuration not stated) the results were HCV inhibitor inconclusive, HCMV antiviral inconclusive, Cycloheximide cs 8, Pf growth 48h -3%, Shiga toxin inh -4 and Pf growth 96h 0%.
Screening CN1CCc2nc3sc(C(=O)C45CC6CC(CC(C6)C4)C5)c(N)c3cc2C1 returned HCV inhibitor -9%, HCMV antiviral -1, Cycloheximide cs 6, Pf growth 48h 9.3µM*, Shiga toxin inh -10 and Pf growth 96h 2.6µM*.
For Cc1cc(C)n(C(=O)c2c([N+](=O)[O-])cnn2C)n1 the results were HCV inhibitor 10%, HCMV antiviral -14, Cycloheximide cs -2, Pf growth 48h 17%, Shiga toxin inh -7 and Pf growth 96h 41%.
For CCOC(=O)C1=NN(c2cccc(C)c2)C2(S1)SC(C(C)=O)=C(C)N2c1ccccc1 (configuration not stated) the results were HCV inhibitor 10%, HCMV antiviral 4, Cycloheximide cs -4, Shiga toxin inh -5 and Pf growth 96h inconclusive.
For COc1cccc(NC(=O)COC(=O)c2ccccc2SCC(=O)N2CCCC2)c1 the results were HCV inhibitor 0%, HCMV antiviral -9, Pf growth 48h -14% and Pf growth 96h 33%.
`N=c1sc2c(n1Cc1ccccc1)CCCC2` gave HCV inhibitor 1%, HCMV antiviral -35, Cycloheximide cs -6, Pf growth 48h -15%, Shiga toxin inh -8 and Pf growth 96h 65%.
For Cc1cccc2sc(NNC(=O)c3cc(=O)c4ccccc4o3)nc12 the results were HCV inhibitor 21%, HCMV antiviral 145, Cycloheximide cs 13*, Pf growth 48h inconclusive, Shiga toxin inh 31* and Pf growth 96h inconclusive.
Screening CC(/C=N/NC(=O)c1ccncc1)=C\c1ccccc1 returned HCV inhibitor 9%, HCMV antiviral 31, Cycloheximide cs 23*, Pf growth 48h inconclusive, Shiga toxin inh 52* and Pf growth 96h 33%.
O=C(C1CCC1)N1CCN(Cc2ccccc2)CC1 was read as HCV inhibitor 20%, HCMV antiviral 5, Cycloheximide cs -4, Pf growth 48h 38%, Shiga toxin inh -1 and Pf growth 96h inconclusive.
`CC(C)CC(=O)O/N=C1\C(=O)N(Cc2ccc(Cl)cc2)c2ccc([N+](=O)[O-])cc21` gave Cycloheximide cs -3, Pf growth 48h inconclusive, Shiga toxin inh -8 and Pf growth 96h 5.2µM*.
Screening COc1ccc(C2Nc3ccccc3C(=O)N2Cc2ccco2)cc1COc1ccccc1F (configuration not stated) returned HCV inhibitor inconclusive, HCMV antiviral -13, Cycloheximide cs 13, Shiga toxin inh 2 and Pf growth 96h 4.1µM*.
For Cc1ccc(S(=O)(=O)N2CCOCC2)cc1C(=O)c1nccn1C the results were HCV inhibitor inconclusive, HCMV antiviral -3, Cycloheximide cs -3, Pf growth 48h 29%, Shiga toxin inh -4 and Pf growth 96h -13%.
Screening CCN(C(=O)C1CCCN(c2ncnc3c2nc2n3CCCCC2)C1)c1cccc(Cl)c1 (configuration not stated) returned HCV inhibitor -6%, HCMV antiviral -87*!, Cycloheximide cs -4, Pf growth 48h inconclusive, Shiga toxin inh -10 and Pf growth 96h inconclusive.
Screening COc1ccc(/C=C2\SC(N)=NC2=O)cc1Br returned HCV inhibitor -21%, HCMV antiviral -15, Cycloheximide cs 19*, Pf growth 48h -8% and Pf growth 96h inconclusive.

From PubChem
